Data published in PubChem BioAssay.
Results filed as inconclusive are left out. The source made the active and inactive calls.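 Rule for the calls, unless noted: active = inhibition above the screen-wide mean plus 3 SD, about 51%; inactive = the rest.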

Key:
[1] = rapamycin-like changes in RPL19A-GFP expression – cell-based, S. cerevisiae, multiplex flow cytometry, primary screen (AID 1862; in the data active = percent of DMSO control GFP below about 86%;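 note: lower values mimic rapamycin by blocking the RPL19A rise seen in DMSO cells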); conditions: S. cerevisiae RPL19A-GFP strain, flow cytometry fluorescence, 3 h; at 10 µM; stronger effect = lower value
[2] = TOR pathway GLN3 branch reporter MEP2-GFP changes – S. cerevisiae, multiplex flow cytometry, primary screen (AID 1867;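 active = GFP response, as percent of the DMSO control, above the screen-wide mean plus 3 SD, about 139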;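 note: median GFP channel fluorescence of barcode-gated MEP2-GFP cells measured by flow cytometry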); conditions: S. cerevisiae MEP2-GFP strain, 3 h, at 10 µM, stronger effect = higher value, 100% means same as DMSO wells
[3] = TOR pathway RTG branch CIT2 reporter changes – S. cerevisiae, GFP fusion, multiplex flow cytometry, primary screen (AID 1870;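 active = percent response above a set limit, the screen-wide mean plus 3 SD, cut at about 130% in these data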;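 note: barcoded CIT2-GFP strain pooled with four other GFP strains with rapamycin as positive control; median GFP fluorescence per well over plate mean of DMSO wells so 100% = DMSO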); conditions: S. cerevisiae CIT2-GFP expression, 3 h, at 10 µM, stronger effect = higher value
[4] = TOR pathway LAP4-GFP level changes – S. cerevisiae, multiplex flow cytometry, primary screen (AID 1873;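 active = GFP signal, as percent of the solvent control, above the screen mean plus 3 SD, about 149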); conditions: S. cerevisiae LAP4-GFP expression, 3 h, at 10 µM, stronger effect = higher value
[5] = yeast AGP1-GFP level changes, GLN3 branch – cell-based, multiplex flow cytometry, S. cerevisiae, primary screen (AID 1887;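 active = GFP signal above the screen-wide mean plus 3 SD, that is over about 124.5% of the solvent control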;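 note: AGP1-GFP fusion strain of S. cerevisiae within a five-strain barcoded multiplex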); conditions: 3 h, at 10 µM, stronger effect = higher value
[6] = reduced mouse 2C T cell binding to pMHC/ICAM-1 vesicles – MLPCN validation set, flow cytometry, LFA-1/ICAM-1 modulator project, pilot screen (AID 2523;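 active = response below a set limit, under 55% cells CD8-positive and vesicle-bound, and CD8 cells' 90th-percentile brightness under 279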;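 for vesicle binding response: mean PE anti-B7-1 fluorescence of CD8+ cells relative to row control; 100% = QL9-loaded vesicles with DMSO vehicle in the same plate row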); conditions: 2C mouse CD8+ T cells, at 7 µM, stronger effect = lower value; double positive events: measured here: CD8+/vesicle+ event percentage
[7] = biological target: Integrin beta-1 (Homo sapiens) + Integrin alpha-4 (Homo sapiens) (UniProt P13612+P05556); assay: alpha4beta1 integrin LIBS antibody binding reduction – U937 cells, HUTS-21 mAb, flow cytometry, validation set, VLA-4 allosteric modulator project, pilot screen (AID 2674;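 active = inhibition above 50%, about 3 SD of the validation set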;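 note: antibody binding induced by the VLA-4 ligand LDV present at three times its Kd; 0% = LDV ligand with antibody and no compound and 100% = antibody without LDV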); conditions: HUTS-21 LIBS mAb binding, at 6.7 µM, stronger effect = higher value, binding induced by LDV ligand
Chain of Integrin beta-1 (Homo sapiens) + Integrin alpha-4 (Homo sapiens) (P05556 whole entry, looked up): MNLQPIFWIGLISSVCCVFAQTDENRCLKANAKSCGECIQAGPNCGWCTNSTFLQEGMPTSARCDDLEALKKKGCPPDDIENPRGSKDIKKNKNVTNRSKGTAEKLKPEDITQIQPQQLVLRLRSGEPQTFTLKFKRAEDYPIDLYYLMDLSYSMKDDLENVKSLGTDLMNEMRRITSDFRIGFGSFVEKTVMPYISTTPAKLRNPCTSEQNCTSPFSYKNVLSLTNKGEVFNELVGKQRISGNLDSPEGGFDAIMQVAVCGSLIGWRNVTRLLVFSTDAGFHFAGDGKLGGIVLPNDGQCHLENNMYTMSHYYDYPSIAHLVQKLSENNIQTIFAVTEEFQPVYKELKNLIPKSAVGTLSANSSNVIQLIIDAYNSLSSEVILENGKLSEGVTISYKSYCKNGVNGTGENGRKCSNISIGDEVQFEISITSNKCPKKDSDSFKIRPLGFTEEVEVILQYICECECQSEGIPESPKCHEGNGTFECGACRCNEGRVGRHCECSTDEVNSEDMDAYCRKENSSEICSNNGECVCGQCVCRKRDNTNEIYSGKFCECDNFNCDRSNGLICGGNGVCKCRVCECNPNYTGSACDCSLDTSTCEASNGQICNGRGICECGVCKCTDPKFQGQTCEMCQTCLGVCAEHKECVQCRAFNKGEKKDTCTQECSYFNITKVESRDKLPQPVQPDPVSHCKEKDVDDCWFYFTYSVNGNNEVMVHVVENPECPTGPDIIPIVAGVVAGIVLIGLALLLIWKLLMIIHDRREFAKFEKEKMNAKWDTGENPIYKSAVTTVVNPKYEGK
Chain of Integrin beta-1 (Homo sapiens) + Integrin alpha-4 (Homo sapiens) (P13612 whole entry, looked up): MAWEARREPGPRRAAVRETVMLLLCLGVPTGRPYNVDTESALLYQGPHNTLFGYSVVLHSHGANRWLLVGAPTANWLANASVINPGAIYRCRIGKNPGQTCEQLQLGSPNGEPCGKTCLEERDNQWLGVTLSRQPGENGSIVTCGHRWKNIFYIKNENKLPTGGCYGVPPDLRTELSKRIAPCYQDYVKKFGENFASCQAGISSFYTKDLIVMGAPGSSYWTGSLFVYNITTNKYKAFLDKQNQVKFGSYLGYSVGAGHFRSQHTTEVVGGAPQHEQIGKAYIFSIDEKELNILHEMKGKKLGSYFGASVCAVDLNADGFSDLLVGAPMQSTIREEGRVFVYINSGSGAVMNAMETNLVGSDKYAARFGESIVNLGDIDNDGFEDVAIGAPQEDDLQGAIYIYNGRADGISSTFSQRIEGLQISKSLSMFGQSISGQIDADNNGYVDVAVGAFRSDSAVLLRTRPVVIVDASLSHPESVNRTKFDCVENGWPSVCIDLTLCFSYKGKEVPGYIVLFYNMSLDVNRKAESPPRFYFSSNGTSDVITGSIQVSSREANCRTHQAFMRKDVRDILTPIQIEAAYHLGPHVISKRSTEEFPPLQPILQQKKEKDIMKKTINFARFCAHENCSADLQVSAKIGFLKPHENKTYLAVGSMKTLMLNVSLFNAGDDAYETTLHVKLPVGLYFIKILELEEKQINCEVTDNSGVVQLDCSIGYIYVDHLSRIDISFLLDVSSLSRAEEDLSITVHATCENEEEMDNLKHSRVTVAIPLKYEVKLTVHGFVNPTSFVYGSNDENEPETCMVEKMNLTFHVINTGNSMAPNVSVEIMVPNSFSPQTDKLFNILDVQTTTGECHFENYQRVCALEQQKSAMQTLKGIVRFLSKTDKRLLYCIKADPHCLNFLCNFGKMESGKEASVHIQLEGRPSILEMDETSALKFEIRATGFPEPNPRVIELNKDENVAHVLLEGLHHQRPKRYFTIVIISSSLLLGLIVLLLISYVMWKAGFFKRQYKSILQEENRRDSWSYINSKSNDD

[8] = calorie-restriction mimetic ROS inhibitors, yeast – validation compound set, pilot screen (AID 2706;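 active = superoxide response below 65% of plate, a cut near 3 SD across the whole screen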;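 note: yeast exposed to compound for one week at 30 degrees C before staining; 100% = mean of all compound wells on the same plate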); conditions: S. cerevisiae aging, superoxide DHE fluorescence; at 10 µM; stronger effect = lower value
[9] = biological target: Beta-adrenergic receptor kinase 1 (Homo sapiens) (UniProt P25098); assay: GRK2 binders displacing RNA aptamer, biochemical, validation, human GRK2, bead flow cytometry (AID 488806;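 active = aptamer binding inhibition above 30%, about 3 SD of noise from non-fluorescent compounds; inactive = inhibition at or below 30%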); conditions: bead-bound GRK2, FAM-aptamer displacement, at 10 µM, stronger effect = higher value
Chain of Beta-adrenergic receptor kinase 1 (Homo sapiens) (P25098 whole entry, looked up): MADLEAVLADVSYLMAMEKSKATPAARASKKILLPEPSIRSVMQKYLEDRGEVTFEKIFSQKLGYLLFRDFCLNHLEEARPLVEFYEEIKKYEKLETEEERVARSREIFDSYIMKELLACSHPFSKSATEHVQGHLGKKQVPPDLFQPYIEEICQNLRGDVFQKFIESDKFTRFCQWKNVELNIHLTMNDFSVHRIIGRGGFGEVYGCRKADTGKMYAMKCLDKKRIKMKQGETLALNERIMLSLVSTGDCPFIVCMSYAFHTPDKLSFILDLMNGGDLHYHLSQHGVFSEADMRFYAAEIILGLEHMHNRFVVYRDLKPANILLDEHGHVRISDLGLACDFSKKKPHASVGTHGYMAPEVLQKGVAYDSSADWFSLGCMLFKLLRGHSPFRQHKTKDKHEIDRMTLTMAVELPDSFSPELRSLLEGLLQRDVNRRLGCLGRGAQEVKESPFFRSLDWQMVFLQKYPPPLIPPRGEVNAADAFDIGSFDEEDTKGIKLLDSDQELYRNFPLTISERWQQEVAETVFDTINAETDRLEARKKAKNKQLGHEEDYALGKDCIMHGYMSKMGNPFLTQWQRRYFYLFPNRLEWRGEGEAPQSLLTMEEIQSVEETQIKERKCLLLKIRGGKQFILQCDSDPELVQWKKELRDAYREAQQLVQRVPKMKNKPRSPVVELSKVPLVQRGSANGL

[10] = biological target: Beta-2 adrenergic receptor (Homo sapiens) (UniProt P07550); assay: agonist-induced loss of surface beta2AR – cell-based, FAP fluorogen, flow cytometry, validation set, pilot screen (AID 504459;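 active = percent response above 42, roughly 3 SD of non-fluorescent test compounds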;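 note: agonist-driven loss of surface beta2AR via internalization measured by FAP dye flow cytometry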); conditions: Am2.2-beta2AR cells, at 10 µM, stronger effect = higher value
Chain of Beta-2 adrenergic receptor (Homo sapiens) (P07550 whole entry, looked up): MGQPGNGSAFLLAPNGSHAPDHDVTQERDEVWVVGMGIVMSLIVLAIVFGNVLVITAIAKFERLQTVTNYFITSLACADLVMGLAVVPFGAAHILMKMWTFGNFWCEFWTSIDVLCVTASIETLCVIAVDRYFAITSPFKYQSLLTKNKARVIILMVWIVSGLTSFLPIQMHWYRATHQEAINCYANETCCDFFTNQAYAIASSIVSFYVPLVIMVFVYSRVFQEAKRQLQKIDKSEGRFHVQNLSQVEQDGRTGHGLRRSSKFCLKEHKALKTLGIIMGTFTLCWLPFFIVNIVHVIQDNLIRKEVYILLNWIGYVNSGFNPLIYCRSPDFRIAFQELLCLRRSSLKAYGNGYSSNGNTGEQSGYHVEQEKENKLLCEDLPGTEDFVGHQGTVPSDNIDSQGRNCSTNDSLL

[11] = biological target: AP-2 complex subunit beta (Homo sapiens) (UniProt P63010); assay: beta-arrestin/AP2 interaction blockers – biochemical, validation set, GST-AP2 beads, flow cytometry, pilot screen (AID 504541;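 active = inhibition above 54%, about 3 SD of non-fluorescent compounds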;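 note: AP2 carries R879A mutation and is captured from E. coli lysate; bead-bound FITC arrestin peptide fluorescence measuring arrestin peptide binding to AP2; 0% = DMSO wells and 100% = excess unlabeled arrestin peptide control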); conditions: FITC arrestin peptide, at 10 µM, stronger effect = higher value, AP2 beta2 appendage fragment, R879A mutant
Chain of AP-2 complex subunit beta (Homo sapiens) (P63010 whole entry, looked up, the tested form may be a part, one chain of several): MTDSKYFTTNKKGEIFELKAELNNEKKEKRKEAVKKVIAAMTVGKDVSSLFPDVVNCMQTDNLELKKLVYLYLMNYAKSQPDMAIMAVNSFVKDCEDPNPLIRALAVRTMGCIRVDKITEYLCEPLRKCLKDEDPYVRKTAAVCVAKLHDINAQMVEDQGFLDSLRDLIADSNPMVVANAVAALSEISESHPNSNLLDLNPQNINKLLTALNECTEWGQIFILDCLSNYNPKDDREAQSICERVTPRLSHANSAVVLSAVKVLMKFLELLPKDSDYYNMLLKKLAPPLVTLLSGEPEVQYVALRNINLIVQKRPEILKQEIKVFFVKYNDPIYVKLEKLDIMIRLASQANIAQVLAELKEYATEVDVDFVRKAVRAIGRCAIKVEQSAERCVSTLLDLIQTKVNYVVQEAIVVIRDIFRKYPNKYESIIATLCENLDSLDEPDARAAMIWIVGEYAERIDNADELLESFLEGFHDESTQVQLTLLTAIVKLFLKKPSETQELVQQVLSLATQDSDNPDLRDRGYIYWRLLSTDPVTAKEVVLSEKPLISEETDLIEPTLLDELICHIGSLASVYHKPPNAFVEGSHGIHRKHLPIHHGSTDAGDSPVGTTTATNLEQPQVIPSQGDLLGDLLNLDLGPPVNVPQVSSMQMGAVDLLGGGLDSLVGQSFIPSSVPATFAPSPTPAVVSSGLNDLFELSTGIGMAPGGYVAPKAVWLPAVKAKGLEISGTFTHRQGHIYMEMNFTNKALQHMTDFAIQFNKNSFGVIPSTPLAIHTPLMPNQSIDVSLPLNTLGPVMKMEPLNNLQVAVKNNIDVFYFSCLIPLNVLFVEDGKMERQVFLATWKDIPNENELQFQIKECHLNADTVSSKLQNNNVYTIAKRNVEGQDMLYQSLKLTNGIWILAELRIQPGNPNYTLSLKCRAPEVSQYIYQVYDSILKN

[12] = cytosolic pH regulators acting via V-ATPase – S. cerevisiae, pHLuorin, HTS validation (AID 504600; in the data active = response above about 15%;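 note: plate controls were DMSO for no effect and reference compound for full effect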); conditions: V-ATPase proton transport, at 10 µM, stronger effect = higher value
[13] = system: anti-desmoglein-3 scFv antibody binding to human DSG3; assay: blockers of pathogenic pemphigus antibody–desmoglein-3 binding – biochemical, validation compound set, bead-based, flow cytometry, pilot screen (AID 588368;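 active = binding below the plate cutoff, the plate median minus 3 SD, with a reading above zero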;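 note: signal is the median channel fluorescence of bead-bound GFP antibody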); conditions: Protein G beads, DSG3-Fc, scFv-GFP binding, at 10 µM, stronger effect = lower value
[14] = Nile Red efflux blockade in pump-expressing yeast – validation compound set, multiplex, phenotypic, pilot screen (AID 588506;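 active = efflux inhibition above 0.42, the validation set average plus 4 SD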;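 note: Nile Red retained in cells so higher fluorescence means more efflux inhibition; 0 = negative control wells and 1 = enniatin B 25 µM full block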); conditions: S. cerevisiae pump-expressing triplex, Nile Red efflux flow cytometry; at 10 µM; stronger effect = higher value; the pumps come from Candida albicans
[15] = biological target: ATP-binding cassette sub-family B member 6 (Homo sapiens) (UniProt Q9NP58); assay: blockers of ABCB6-driven porphyrin uptake – K562-ABCB6 cells, flow cytometry, validation set, pilot screen (AID 588550); conditions: K562-ABCB6 porphyrin accumulation, 1 h, at 10 µM, stronger effect = higher value;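 note: 0% = DMSO wells and 100% = benzethonium chloride 70 µM positive control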
Chain of ATP-binding cassette sub-family B member 6 (Homo sapiens) (Q9NP58 whole entry, looked up): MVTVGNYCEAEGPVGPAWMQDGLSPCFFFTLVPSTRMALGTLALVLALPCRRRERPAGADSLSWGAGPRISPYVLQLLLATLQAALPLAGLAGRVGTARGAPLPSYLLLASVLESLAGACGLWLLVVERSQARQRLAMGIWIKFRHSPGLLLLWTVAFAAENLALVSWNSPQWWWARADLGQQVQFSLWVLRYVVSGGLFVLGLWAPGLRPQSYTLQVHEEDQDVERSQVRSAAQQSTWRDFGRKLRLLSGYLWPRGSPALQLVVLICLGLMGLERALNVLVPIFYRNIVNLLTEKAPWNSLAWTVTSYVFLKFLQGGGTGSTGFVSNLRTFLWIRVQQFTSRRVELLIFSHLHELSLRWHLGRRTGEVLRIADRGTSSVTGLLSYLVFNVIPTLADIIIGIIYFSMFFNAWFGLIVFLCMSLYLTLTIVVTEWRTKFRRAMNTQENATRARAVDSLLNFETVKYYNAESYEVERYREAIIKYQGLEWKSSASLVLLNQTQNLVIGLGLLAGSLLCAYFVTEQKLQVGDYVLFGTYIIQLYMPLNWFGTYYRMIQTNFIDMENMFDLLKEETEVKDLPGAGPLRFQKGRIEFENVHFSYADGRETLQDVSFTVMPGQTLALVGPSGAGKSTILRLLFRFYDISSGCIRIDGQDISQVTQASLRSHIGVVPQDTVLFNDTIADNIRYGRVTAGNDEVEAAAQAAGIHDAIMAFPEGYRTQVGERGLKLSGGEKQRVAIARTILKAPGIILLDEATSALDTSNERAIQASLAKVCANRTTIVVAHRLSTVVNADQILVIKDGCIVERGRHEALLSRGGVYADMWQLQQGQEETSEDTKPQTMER

[16] = AML differentiation inducers, ER-HoxA9 marrow cells – cell-based, GFP/MAC1 double positive, flow cytometry, validation set, primary screen (AID 588685;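 active = differentiation response of at least 50%, scaled between solvent and reference control, from cells with both markers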;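 note: compound exposure lasts four days before antibody staining and flow analysis; 0% = DMSO wells and 100% = 5 µM fulvestrant positive control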); conditions: stronger effect = higher value, normalized: vehicle 0, fulvestrant 100

COc1ccc(O)c(C(=O)/C=C/c2cc3ccccc3o2)c1
inactive: percent of DMSO control GFP [1] 95.9% | GFP response vs DMSO [2] 112% | percent response of DMSO control [3] 96.7% | GFP response vs DMSO [4] 109% | GFP response, % of DMSO [5] 95.2% | vesicle binding response [6] 117% | inhibition [7] -0.43% | superoxide response (% of plate) [8] 106% | aptamer binding inhibition [9] 3% | response [10] 23% | inhibition [11] 1.27% | response [12] 0.06% | binding (% of control) [13] 102% | efflux inhibition (fraction of control) [14] -0.17 | inhibition [15] 1% | differentiation response [16] -2.4%
59.6%: double positive events [6]

COc1c(O)ccc2c1CN1CCc3cc4c(cc3C1C2)OCO4 (configuration not stated)
active: efflux inhibition (fraction of control) [14] 0.66
61.6%: double positive events [6]
inactive: percent of DMSO control GFP [1] 107% | GFP response vs DMSO [2] 112% | percent response of DMSO control [3] 93.9% | GFP response vs DMSO [4] 130% | GFP response, % of DMSO [5] 103% | vesicle binding response [6] 157% | superoxide response (% of plate) [8] 92.6% | aptamer binding inhibition [9] 1% | response [10] 24.6% | inhibition [11] 30.3% | response [12] -1.39% | binding (% of control) [13] 99.7% | inhibition [15] -25% | differentiation response [16] 23.2%

Cc1cccc(Oc2coc3cc(OC(=O)c4cncc(Br)c4)ccc3c2=O)c1
inactive: percent of DMSO control GFP [1] 98% | GFP response vs DMSO [2] 111% | percent response of DMSO control [3] 95.8% | GFP response vs DMSO [4] 126% | GFP response, % of DMSO [5] 100% | vesicle binding response [6] 224% | inhibition [7] -4.52% | superoxide response (% of plate) [8] 78.9% | aptamer binding inhibition [9] 1% | response [10] 9.93% | inhibition [11] -11.9% | response [12] 1.76% | binding (% of control) [13] 99.1% | efflux inhibition (fraction of control) [14] 0.33 | differentiation response [16] 10.4%
64.8%: double positive events [6]
active: inhibition [15] 103%

Cn1c(=O)c2nc3ccccc3nc2n(C)c1=O
inactive: percent of DMSO control GFP [1] 94.6% | GFP response vs DMSO [2] 103% | percent response of DMSO control [3] 93.9% | GFP response vs DMSO [4] 112% | GFP response, % of DMSO [5] 94.3% | vesicle binding response [6] 198% | inhibition [7] 2.3% | superoxide response (% of plate) [8] 99.2% | aptamer binding inhibition [9] 0% | response [10] -7.58% | inhibition [11] -11.6% | response [12] 2.81% | binding (% of control) [13] 101% | efflux inhibition (fraction of control) [14] -0.1 | inhibition [15] 2% | differentiation response [16] -12%
61.5%: double positive events [6]
